Reference: the supplement of paper PMC7366291
Structures can show the parent of a compound that is named as a salt. ± gives the standard deviation of the averaged measurements.

What follows are compounds tested on Danio rerio Tg(wt1b:EGFP) embryo, pronephros (assay: glomerular width (mean of left and right), fold change vs DMSO control; higher = wider glomerulus). Details: 25 µM; exposure: 24-48 hpf.
Summary of the method: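 Dechorionated Tg(wt1b:EGFP) zebrafish embryos were exposed to 25 μM compound in 0.5% DMSO, HEPES-buffered E3 with 0.003% PTU, from 24 to 48 hpf at 28.5°C. Pronephroi were imaged dorsally in agarose-filled 96-well plates (470 nm, 10 z-slices). On maximum projections, 16 reference points were set manually in Fiji and a macro computed distances and angles. Values more than 2 SD from the feature mean were excluded. Each feature is a fold change relative to the mean of same-day DMSO controls.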

Point of comparison: COc1cc(-c2ccc(=O)[nH]n2)ccc1OC(F)F [Zardaverine], glomerular width 0.9712 ± 0.0072. Against it:
- CO[C@@]1(NC(=O)CSCC#N)C(=O)N2C(C(=O)O)=C(CSc3nnnn3C)CS[C@@H]21 [Cefmetazole sodium salt] — higher, 1.004 ± 0.0038
- CNC(=C[N+](=O)[O-])NCCSCc1ccc(CN(C)C)o1 [Ranitidine hydrochloride] — within error, 0.941 ± 0.074
- COc1ccc2[nH]c([S+]([O-])Cc3ncc(C)c(OC)c3C)nc2c1 (centres undefined) [Omeprazole] — within error, 0.935 ± 0.073
- CCCC(CCC)C(=O)O [Valproic acid] — lower, 0.725 ± 0.057
- Cc1cccc(C)c1NC(=O)C1CCCCN1C (centres undefined) [Mepivacaine hydrochloride] — higher, 1.06 ± 0.058
- CC1CC(OC(=O)c2ccccc2O)CC(C)(C)C1 (centres undefined) [Homosalate] — lower, 0.8777 ± 0.0016
- CNCCC=C1c2ccccc2C=Cc2ccccc21 [Norcyclobenzaprine] — within error, 1.01 ± 0.051
- NCCCC(O)(P(=O)(O)O)P(=O)(O)O [Alendronate sodium] — within error, 0.984 ± 0.03
- C#C[C@]1(O)CC[C@H]2[C@@H]3CCC4=CC(=O)CC[C@@H]4[C@H]3CC[C@@]21CC [Norgestrel-(-)-D] — higher, 1.016 ± 0.0075
- O=C1NCCN1c1ncc([N+](=O)[O-])s1 [Niridazole] — lower, 0.867 ± 0.021
- CN(C)CC/C=C1/c2ccccc2Sc2ccc(Cl)cc21 [Chlorprothixene hydrochloride] — higher, 1.034 ± 1.4e-05
- COC(=O)Nc1nc2ccc(SC(C)C)cc2[nH]1 [Methiazole] — lower, 0.49428 ± 0.00044
- CCCNC(C)(C)COC(=O)c1ccccc1 [Meprylcaine hydrochloride] — within error, 0.936 ± 0.03
- CC(=O)c1ccc2c(c1)N(CCCN1CCC(CCO)CC1)c1ccccc1S2 [Piperacetazine] — within error, 0.976 ± 0.023
- COc1cc(NS(=O)(=O)c2ccc(N)cc2)ncn1 [Sulfamonomethoxine] — within error, 0.946 ± 0.055
- C(=C\c1ccccc1)/CN1CCN(C(c2ccccc2)c2ccccc2)CC1 [Cinnarizine] — higher, 1.03 ± 0.024
- OC(Cn1cncn1)(Cn1cncn1)c1ccc(F)cc1F [Fluconazole] — within error, 0.967 ± 0.095
- COc1cc(C(=O)N2CCOCC2)cc(OC)c1OC [Trimetozine] — within error, 0.984 ± 0.065
- CCC[C@@H]1C[C@@H](C(=O)N[C@@H]([C@H]2O[C@H](SC)[C@H](O)[C@@H](O)[C@H]2O)[C@@H](C)O)N(C)C1 [Lincomycin hydrochloride] — within error, 0.984 ± 0.037
- CC/C(=C(\c1ccccc1)c1ccc(OCCN(C)C)cc1)c1ccccc1 [Tamoxifen citrate] — within error, 0.977 ± 0.019
- COCCCC/C(=N\OCCN)c1ccc(C(F)(F)F)cc1 [Fluvoxamine maleate] — lower, 0.91 ± 0.015
- NCc1ccc(S(N)(=O)=O)cc1 [Mafenide hydrochloride] — higher, 1.09 ± 0.019
- CN[C@@H]1[C@H](O)[C@H](NC)[C@H]2O[C@@]3(O)C(=O)C[C@@H](C)O[C@H]3O[C@@H]2[C@H]1O [Spectinomycin dihydrochloride] — higher, 1.07 ± 0.021
- Nc1ccn([C@@H]2O[C@H](CO)[C@@H](O)[C@@H]2O)c(=O)n1 [Cytarabine] — higher, 1.06 ± 0.016
- C[C@]12C=CC(=O)C=C1CC[C@@H]1[C@@H]2C(=O)C[C@@]2(C)[C@H]1CC[C@]2(O)C(=O)CO [Prednisone] — within error, 0.972 ± 0.03
- Cc1cn[nH]c1 [Fomepizole] — higher, 1.0458 ± 0.00026
- CC(C)(C)NCC(O)c1cc(O)cc(O)c1 (centres undefined) [Terbutaline hemisulfate] — within error, 1 ± 0.029
- Nc1nc(Cl)nc2c1ncn2[C@H]1C[C@H](O)[C@@H](CO)O1 [Cladribine] — within error, 0.945 ± 0.021

The compounds below were run on Danio rerio Tg(wt1b:EGFP) embryo, pronephros (assay: fraction of imaged embryos annotated as normal kidney; higher = less nephrotoxic; extreme values may be limits of the assay). Details: 25 µM; exposure: 24-48 hpf.
Summary of the method: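 Zebrafish embryos carrying Tg(wt1b:EGFP) were dechorionated and exposed to 25 μM compound (0.5% DMSO) between 24 and 48 hpf at 28.5°C. Their pronephroi were imaged by widefield fluorescence, and each embryo was classed by hand from maximum projections. The measure is the fraction of embryos per treatment falling in the normal-kidney category.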

Point of comparison: COc1cc(C(=O)N2CCOCC2)cc(OC)c1OC [Trimetozine], “fraction of imaged embryos annotated as normal kidney” value 0.917. Against it:
- C[C@]12C=CC(=O)C=C1CC[C@H]1[C@@H]3C[C@@H](O)[C@](O)(C(=O)CO)[C@@]3(C)C[C@H](O)[C@@]12F [Triamcinolone] — lower, 0.75
- O=C(Nc1ccc([N+](=O)[O-])cc1Cl)c1cc(Cl)ccc1O [Niclosamide] — lower, 0.455
- CC[C@]12CCCN3CCc4c(n(c5ccccc45)C(=O)C1)[C@@H]32 [Eburnamonine (-)] — higher, 1
- CCOC(=O)C1=C(C)NC(C)=C(C(=O)OC)C1c1cccc([N+](=O)[O-])c1 (centres undefined) [Nitrendipine] — lower, 0
- Clc1ccc2nsnc2c1NC1=NCCN1 [Tizanidine hydrochloride] — lower, 0.833
- CCCCC(CC)CN1CN(CC(CC)CCCC)CC(C)(N)C1 (centres undefined) [Hexetidine] — lower, 0.75
- CCN(CC)C(=O)C1(c2ccccc2)CC1CN (centres undefined) [Milnacipran hydrochloride] — higher, 1
- N=C(N)c1ccc(OCCCCCOc2ccc(C(=N)N)cc2)cc1 [Pentamidine isethionate] — higher, 1
- C#CCN[C@@H]1CCc2ccccc21 [Rasagiline] — lower, 0.667
- CC(C)(C(=O)c1cccnc1)c1cccnc1 [Metyrapone] — lower, 0.9
- CCOC(=O)[C@H](CCc1ccccc1)N[C@H]1CCc2ccccc2N(CC(=O)O)C1=O [Benazepril hydrochloride] — lower, 0.75
- CO[C@@]1(NC(=O)CSCC#N)C(=O)N2C(C(=O)O)=C(CSc3nnnn3C)CS[C@@H]21 [Cefmetazole sodium salt] — the same, 0.917
- CNC(=C[N+](=O)[O-])NCCSCc1ccc(CN(C)C)o1 [Ranitidine hydrochloride] — lower, 0.667
- COc1ccc2[nH]c([S+]([O-])Cc3ncc(C)c(OC)c3C)nc2c1 (centres undefined) [Omeprazole] — lower, 0.667
- CCCC(CCC)C(=O)O [Valproic acid] — lower, 0.0833
- Cc1cccc(C)c1NC(=O)C1CCCCN1C (centres undefined) [Mepivacaine hydrochloride] — the same, 0.917
- CC1CC(OC(=O)c2ccccc2O)CC(C)(C)C1 (centres undefined) [Homosalate] — lower, 0.667
- CNCCC=C1c2ccccc2C=Cc2ccccc21 [Norcyclobenzaprine] — lower, 0.833
- NCCCC(O)(P(=O)(O)O)P(=O)(O)O [Alendronate sodium] — lower, 0.833
- C#C[C@]1(O)CC[C@H]2[C@@H]3CCC4=CC(=O)CC[C@@H]4[C@H]3CC[C@@]21CC [Norgestrel-(-)-D] — higher, 1
- O=C1NCCN1c1ncc([N+](=O)[O-])s1 [Niridazole] — lower, 0.833
- CN(C)CC/C=C1/c2ccccc2Sc2ccc(Cl)cc21 [Chlorprothixene hydrochloride] — lower, 0.727
- COC(=O)Nc1nc2ccc(SC(C)C)cc2[nH]1 [Methiazole] — lower, 0
- CCCNC(C)(C)COC(=O)c1ccccc1 [Meprylcaine hydrochloride] — higher, 1
- CC(=O)c1ccc2c(c1)N(CCCN1CCC(CCO)CC1)c1ccccc1S2 [Piperacetazine] — lower, 0.833
- COc1cc(NS(=O)(=O)c2ccc(N)cc2)ncn1 [Sulfamonomethoxine] — lower, 0.833
- C(=C\c1ccccc1)/CN1CCN(C(c2ccccc2)c2ccccc2)CC1 [Cinnarizine] — lower, 0.75
- OC(Cn1cncn1)(Cn1cncn1)c1ccc(F)cc1F [Fluconazole] — the same, 0.917
- CCC[C@@H]1C[C@@H](C(=O)N[C@@H]([C@H]2O[C@H](SC)[C@H](O)[C@@H](O)[C@H]2O)[C@@H](C)O)N(C)C1 [Lincomycin hydrochloride] — the same, 0.917
- CC/C(=C(\c1ccccc1)c1ccc(OCCN(C)C)cc1)c1ccccc1 [Tamoxifen citrate] — lower, 0.833
- COCCCC/C(=N\OCCN)c1ccc(C(F)(F)F)cc1 [Fluvoxamine maleate] — higher, 1
- NCc1ccc(S(N)(=O)=O)cc1 [Mafenide hydrochloride] — lower, 0.833
- CN[C@@H]1[C@H](O)[C@H](NC)[C@H]2O[C@@]3(O)C(=O)C[C@@H](C)O[C@H]3O[C@@H]2[C@H]1O [Spectinomycin dihydrochloride] — lower, 0.909
- Nc1ccn([C@@H]2O[C@H](CO)[C@@H](O)[C@@H]2O)c(=O)n1 [Cytarabine] — the same, 0.917
- C[C@]12C=CC(=O)C=C1CC[C@@H]1[C@@H]2C(=O)C[C@@]2(C)[C@H]1CC[C@]2(O)C(=O)CO [Prednisone] — lower, 0.833
- Cc1cn[nH]c1 [Fomepizole] — the same, 0.917
- COc1cc(-c2ccc(=O)[nH]n2)ccc1OC(F)F [Zardaverine] — lower, 0.583
- CC(C)(C)NCC(O)c1cc(O)cc(O)c1 (centres undefined) [Terbutaline hemisulfate] — lower, 0.75
- Nc1nc(Cl)nc2c1ncn2[C@H]1C[C@H](O)[C@@H](CO)O1 [Cladribine] — lower, 0.909
